Measurements from PubChem BioAssay AID686940 (The Scripps Research Institute Molecular Screening Center, 2013).
In all, about 370,000 compounds went through this assay and about 2,600 (0.7%) were called active. Only a selection was taken, and actives are over-represented in it overall. A number with no mark means an inactive call.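 The calls were made as follows: active = inhibition above a per-plate cutoff, mean inhibition of test wells between control levels plus 3 SD (cut at about 38% in these data); inactive = the rest.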

target: COUP transcription factor 2 (Homo sapiens) (UniProt P24468); assay: COUP-TFII reporter suppression in human cells – cell-based, luciferase reporter, HEK293T, luminescence, primary screen (AID 686940); conditions: HEK293T NGFI-A luciferase reporter, at 8.6 µM, active compounds read high;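 also: cells cotransfected with COUP-TFII expression vector driving the NGFI-A reporter; 0% = median of COUP-TF2 test wells and 100% = reporter-only cells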
Sequence (P24468 whole entry, looked up): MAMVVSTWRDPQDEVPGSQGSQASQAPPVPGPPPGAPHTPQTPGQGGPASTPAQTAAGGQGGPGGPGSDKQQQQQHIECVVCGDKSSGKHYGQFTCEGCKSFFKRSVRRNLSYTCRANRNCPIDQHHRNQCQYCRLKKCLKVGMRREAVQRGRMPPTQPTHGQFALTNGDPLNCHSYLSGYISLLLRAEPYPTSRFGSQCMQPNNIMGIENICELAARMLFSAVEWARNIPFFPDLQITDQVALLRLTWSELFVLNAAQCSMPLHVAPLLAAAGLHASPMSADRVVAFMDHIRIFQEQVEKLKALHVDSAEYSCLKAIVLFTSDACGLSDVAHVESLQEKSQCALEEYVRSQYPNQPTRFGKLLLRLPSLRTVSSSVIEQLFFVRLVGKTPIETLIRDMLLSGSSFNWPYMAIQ

For `CC1=CC(=Cc2sc3ccccc3[n+]2C)C=C(C)O1`, the inhibition was 71.6% (active).
For `COC1C(O)C(C)OC(OC2CCC3(C=O)C(CCC4C3CCC3(C)C(C5=CC(=O)OC5)CCC43O)C2)C1O` (stereo not given), the inhibition was 78.5% (active).
With `CCOc1ccc(-c2cc(C)[n+](CCN(CC)CC)c(-c3ccc(OCC)cc3)c2)cc1` the inhibition was 65.8% (active).
`CCC(C)(O)C(=O)OC1C(=O)OC2CC3C(C)=CC(=O)C(O)C3(C)C3C4(O)OCC23C1C(C)C4O` (stereo not given) was tested, and the inhibition was 89.2% (active).
`CCCCCCCCCCCCn1ccc(=N)cc1` was tested, and the inhibition was 81.1% (active).
For `C[C@]12CC[C@H](O)C[C@H]1CC[C@@H]1C2CC[C@]2(C)[C@@H](C3=CC(=O)OC3)[C@@H](O)C[C@]12O` (stereo not given in full), the inhibition was 44.1% (active).

Going from `O=C(NCC1=C(c2ccc3ccccc3c2)C[C@@H]2CC[C@H]1N2Cc1ccco1)c1cccs1` to `COC(=O)C1=C(c2ccc(-c3ccccc3)c(F)c2)C[C@@H]2CC[C@H]1N2C(=O)NCc1ccc(F)cc1`, the inhibition rises from -9.66% to 9.38%.

Going from `Cc1cccc(NC(=O)OC2CN3CCC2CC3)c1` (stereo not given) to `CC(C)Oc1cccc(C(=O)C2CCCN(C3CCOCC3)C2)c1` (stereo not given), the inhibition falls from -3.61% to -4.53%.

Going from `Cc1ccc(P(=S)(c2ccc(C)o2)N2CCOCC2)o1` to `Cc1cc(N2CCNC[C@@H]2C)ccc1N1CC[C@H](O)C1`, the inhibition rises from -6.39% to 14.6%.

Compared with `O=C(C1CC(=O)N(C2CCCC2)C1)N1CCC2(CC1)OCCO2` (stereo not given), `COc1ccc2c(c1)[C@@]13CCCCC1[C@@H](C2)NCC3` (stereo not given in full) is lower in inhibition: -6.43% for the first, -12.9% for the second.

Going from `CC(=C1C(=O)c2ccccc2C1=O)N1CCN(CCN=Cc2c(O)n(C)c(=O)n(C)c2=O)CC1` to `CC(=NC1CCN(Cc2ccccc2)CC1)c1c(O)n(C)c(=O)n(C)c1=O`, the inhibition falls from 13.2% to -7.27%.

Going from `c1ccc(C(CN2CCCCC2)c2ccccc2)cc1` to `Cc1ccccc1CCC[C@@H](CC1CCCCC1)CN(C)C(=O)Oc1ccccc1`, the inhibition falls from 5.82% to 0.63%.

Going from `CO[C@H]([C@H](C)/C=C/N(C)C=O)[C@@H](C)C(=O)CC[C@H](C)[C@H](O)[C@H](C)[C@H]1OC(=O)/C=C/C(C)=C/[C@H](O)[C@H](OC)C[C@@H]2C=CC[C@@H](C[C@H](OC)[C@@]3(CO3)[C@@H](OC)C[C@@H](OC)[C@@H]1C)O2` to `COc1cc(OC)cc(C(=O)NCCN2CCC3(CC2)C(=O)NCN3c2ccccc2)c1`, the inhibition rises from -21.1% to 0.55%.

Compared with `Clc1ccc([C@@H]2CC3CCC2N3)cn1` (stereo not given in full), `O=S(=O)(c1ccccc1)N1CCC2CCNC2C1` (stereo not given) is higher in inhibition: -1.27% for the first, 12.5% for the second.

Compared with `CS(=O)(=O)N1CCC2CCNC2C1` (stereo not given), `CCN(CC)C(=O)[C@@H]1C=C2c3cccc4[nH]c(Br)c(c34)C[C@H]2N(C)C1` is higher in inhibition: 8.62% for the first, 14.9% for the second.

First: Brc1ccc2c(c1)CNCc1cnnn1-2
Second: O=c1c2ccccc2nc(CBr)n1-c1ccc(Cl)cc1
The inhibition of the first is lower: -8.52% for the first, 6.6% for the second.

Going from `COP(=O)(Sc1ccccc1)C(Cc1ccccc1)NC(=O)OCc1ccccc1` (stereo not given) to `CCC(C)NC1(c2ccccc2)CCCCC1` (stereo not given), the inhibition rises from -13.2% to 6.15%.

First: CCC/C(=N\O)c1c[nH]c2ccccc12
Second: NCCc1ccc(S(=O)(=O)F)cc1
The inhibition of the first is lower: -11.3% for the first, 18.9% for the second.
